Test results: paper PMC7862700, “An all-to-all approach to the identification of sequence-specific readers for epigenetic DNA modifications on cytosine”

Columns and labels:
Assay in all cases: DAPPL (digital affinity profiling via proximity ligation, sequencing); 10 mM Tris-HCl pH 7.5, 50 mM NaCl, 1 mM DTT, 4% glycerol, room temperature, 30 min; GST-TFs on glutathione beads, 16-mer random dsDNA library, 0.1% formaldehyde crosslink after washing; high values mean tight binding
Details in all cases: protein: recombinant; tags: N-terminal GST; dsDNA, one strand shown
FEV = target: T1, FEV (Homo sapiens, UniProt Q99581 1-238)
T1 sequence: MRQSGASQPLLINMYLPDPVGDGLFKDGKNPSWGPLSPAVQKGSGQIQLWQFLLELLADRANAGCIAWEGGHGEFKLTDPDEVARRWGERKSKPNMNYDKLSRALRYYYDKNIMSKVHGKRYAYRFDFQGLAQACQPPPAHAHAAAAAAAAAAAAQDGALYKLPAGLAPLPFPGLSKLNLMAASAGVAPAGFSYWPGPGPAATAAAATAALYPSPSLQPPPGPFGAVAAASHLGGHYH
Outline: (§1)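 Binding signal is given per hexamer as its read frequency for a factor divided by its frequency in the tag-only sample. GST-fused human transcription factors were expressed in yeast, captured on glutathione beads, barcoded with DNA and pooled with that sample, then incubated with 200 nmole of a 16-mer random double-stranded DNA library in Tris/NaCl/DTT/glycerol buffer for 30 min at room temperature. The pools were then washed, crosslinked, proximity-ligated, amplified by PCR and sequenced on an Illumina NextSeq500.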

ETV5 = ETV5 (Homo sapiens, UniProt P41161 1-510)
Sequence of ETV5 (P41161 whole entry): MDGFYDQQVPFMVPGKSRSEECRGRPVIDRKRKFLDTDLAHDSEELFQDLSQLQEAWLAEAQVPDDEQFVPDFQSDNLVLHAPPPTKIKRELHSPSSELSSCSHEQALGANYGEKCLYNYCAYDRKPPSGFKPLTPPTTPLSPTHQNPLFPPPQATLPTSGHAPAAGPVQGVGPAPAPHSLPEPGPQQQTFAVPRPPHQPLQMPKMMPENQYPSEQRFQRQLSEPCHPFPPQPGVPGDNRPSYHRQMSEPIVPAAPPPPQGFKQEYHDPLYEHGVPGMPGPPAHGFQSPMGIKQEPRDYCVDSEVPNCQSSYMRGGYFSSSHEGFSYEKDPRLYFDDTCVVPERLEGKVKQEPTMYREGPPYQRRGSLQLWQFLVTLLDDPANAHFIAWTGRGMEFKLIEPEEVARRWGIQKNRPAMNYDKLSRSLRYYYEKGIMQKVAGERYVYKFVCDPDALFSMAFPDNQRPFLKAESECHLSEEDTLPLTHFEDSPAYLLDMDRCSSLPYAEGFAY
Outline: as §1

SPIC = target: T2, SPIC (Homo sapiens, UniProt Q8N5J4 1-248)
T2 sequence: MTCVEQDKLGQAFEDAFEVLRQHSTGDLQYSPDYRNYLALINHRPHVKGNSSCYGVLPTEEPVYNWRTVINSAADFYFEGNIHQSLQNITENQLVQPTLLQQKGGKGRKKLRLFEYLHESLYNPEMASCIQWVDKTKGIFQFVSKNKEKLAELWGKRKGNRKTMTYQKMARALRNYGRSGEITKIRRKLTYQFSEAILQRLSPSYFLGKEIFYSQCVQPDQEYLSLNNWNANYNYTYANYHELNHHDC
Outline: as §1

ELF4 = ELF4 (Homo sapiens, UniProt Q99607 1-663)
Sequence of ELF4 (Q99607 whole entry): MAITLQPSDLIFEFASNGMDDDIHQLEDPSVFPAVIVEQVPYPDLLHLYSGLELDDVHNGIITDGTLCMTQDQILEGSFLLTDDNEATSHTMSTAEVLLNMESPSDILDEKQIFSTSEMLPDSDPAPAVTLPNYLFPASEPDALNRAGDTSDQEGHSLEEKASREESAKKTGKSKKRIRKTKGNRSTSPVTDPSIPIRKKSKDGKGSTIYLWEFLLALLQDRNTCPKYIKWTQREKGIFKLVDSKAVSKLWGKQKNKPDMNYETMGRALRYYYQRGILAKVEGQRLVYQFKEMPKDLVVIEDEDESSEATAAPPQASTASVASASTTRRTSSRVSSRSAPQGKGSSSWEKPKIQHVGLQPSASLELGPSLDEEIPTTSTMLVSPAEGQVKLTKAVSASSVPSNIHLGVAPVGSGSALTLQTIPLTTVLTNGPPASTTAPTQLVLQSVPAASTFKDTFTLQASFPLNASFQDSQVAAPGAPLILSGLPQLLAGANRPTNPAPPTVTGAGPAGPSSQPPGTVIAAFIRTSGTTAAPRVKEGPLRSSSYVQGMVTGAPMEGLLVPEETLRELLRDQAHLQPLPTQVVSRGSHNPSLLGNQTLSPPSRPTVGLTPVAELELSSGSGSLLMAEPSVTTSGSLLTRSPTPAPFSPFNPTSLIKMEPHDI
Outline: as §1

ELK4 = target: T3, ELK4 (Homo sapiens, UniProt P28324-2 1-405)
T3 sequence: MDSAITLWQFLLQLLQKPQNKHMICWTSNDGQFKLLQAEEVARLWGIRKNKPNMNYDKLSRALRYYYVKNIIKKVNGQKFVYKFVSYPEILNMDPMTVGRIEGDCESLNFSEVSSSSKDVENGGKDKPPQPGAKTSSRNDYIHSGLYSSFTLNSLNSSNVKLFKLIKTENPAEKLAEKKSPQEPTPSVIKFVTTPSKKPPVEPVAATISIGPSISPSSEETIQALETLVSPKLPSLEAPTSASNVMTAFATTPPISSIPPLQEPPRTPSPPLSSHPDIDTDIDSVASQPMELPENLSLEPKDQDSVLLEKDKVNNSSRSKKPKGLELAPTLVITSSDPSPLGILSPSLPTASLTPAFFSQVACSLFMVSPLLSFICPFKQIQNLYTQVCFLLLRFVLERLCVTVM
Outline: as §1

ETV2 = target: T4, ETV2 (Homo sapiens, UniProt O00321 1-342)
T4 sequence: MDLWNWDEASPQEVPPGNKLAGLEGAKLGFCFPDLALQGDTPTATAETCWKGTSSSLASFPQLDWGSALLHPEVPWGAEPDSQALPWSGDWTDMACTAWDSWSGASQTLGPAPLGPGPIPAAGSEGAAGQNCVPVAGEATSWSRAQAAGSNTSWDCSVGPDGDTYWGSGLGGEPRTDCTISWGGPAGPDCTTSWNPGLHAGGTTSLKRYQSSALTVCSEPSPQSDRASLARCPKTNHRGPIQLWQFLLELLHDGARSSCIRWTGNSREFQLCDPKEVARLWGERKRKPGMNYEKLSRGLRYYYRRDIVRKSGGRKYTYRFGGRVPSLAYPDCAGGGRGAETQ
Outline: as §1

ELF3 = target: T5, ELF3 (Homo sapiens, UniProt P78545 1-371)
T5 sequence: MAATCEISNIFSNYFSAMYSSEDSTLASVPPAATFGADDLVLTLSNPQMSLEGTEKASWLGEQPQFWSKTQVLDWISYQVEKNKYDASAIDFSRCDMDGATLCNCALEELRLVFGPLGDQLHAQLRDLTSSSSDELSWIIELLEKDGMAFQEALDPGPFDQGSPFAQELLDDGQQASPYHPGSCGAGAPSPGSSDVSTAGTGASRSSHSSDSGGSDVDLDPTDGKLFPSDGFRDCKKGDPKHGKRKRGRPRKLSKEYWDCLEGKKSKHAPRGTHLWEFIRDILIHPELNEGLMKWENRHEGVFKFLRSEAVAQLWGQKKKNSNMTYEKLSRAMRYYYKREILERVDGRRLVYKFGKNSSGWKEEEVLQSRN
Outline: as §1

ETV1 = ETV1 (Homo sapiens, UniProt P50549 1-477)
Sequence of ETV1 (P50549 whole entry): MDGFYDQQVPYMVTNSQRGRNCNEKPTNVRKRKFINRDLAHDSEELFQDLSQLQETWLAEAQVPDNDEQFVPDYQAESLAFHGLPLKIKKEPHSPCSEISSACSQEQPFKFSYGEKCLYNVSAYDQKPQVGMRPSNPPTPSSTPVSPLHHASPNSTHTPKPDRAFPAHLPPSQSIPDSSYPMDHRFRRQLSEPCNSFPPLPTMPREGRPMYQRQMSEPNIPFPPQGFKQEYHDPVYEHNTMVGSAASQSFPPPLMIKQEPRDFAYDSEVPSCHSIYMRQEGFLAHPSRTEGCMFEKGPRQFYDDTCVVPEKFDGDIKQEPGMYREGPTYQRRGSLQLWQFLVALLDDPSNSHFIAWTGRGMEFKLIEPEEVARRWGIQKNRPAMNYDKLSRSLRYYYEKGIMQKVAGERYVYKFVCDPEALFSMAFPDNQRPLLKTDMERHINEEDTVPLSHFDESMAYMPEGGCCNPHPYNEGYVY
Outline: as §1

ERF = target: T6, ERF (Homo sapiens, UniProt P50548 1-548)
T6 sequence: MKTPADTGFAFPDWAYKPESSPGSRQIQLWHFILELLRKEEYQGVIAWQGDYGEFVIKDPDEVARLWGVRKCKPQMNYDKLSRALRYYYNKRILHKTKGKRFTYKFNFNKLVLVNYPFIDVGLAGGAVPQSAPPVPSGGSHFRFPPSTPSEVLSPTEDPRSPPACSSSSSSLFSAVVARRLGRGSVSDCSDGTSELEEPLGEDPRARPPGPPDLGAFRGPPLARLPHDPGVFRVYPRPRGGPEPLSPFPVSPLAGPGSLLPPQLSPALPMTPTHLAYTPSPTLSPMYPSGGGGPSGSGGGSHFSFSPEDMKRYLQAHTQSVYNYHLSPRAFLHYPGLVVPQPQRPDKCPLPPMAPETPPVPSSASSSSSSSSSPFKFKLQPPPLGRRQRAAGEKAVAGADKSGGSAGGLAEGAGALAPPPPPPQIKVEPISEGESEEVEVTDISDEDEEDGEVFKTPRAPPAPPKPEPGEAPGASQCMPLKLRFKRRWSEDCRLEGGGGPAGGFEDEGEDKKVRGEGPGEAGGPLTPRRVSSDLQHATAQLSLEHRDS
Outline: as §1

ETV3L = target: T7, ETV3L (Homo sapiens, UniProt Q6ZN32 1-361)
T7 sequence: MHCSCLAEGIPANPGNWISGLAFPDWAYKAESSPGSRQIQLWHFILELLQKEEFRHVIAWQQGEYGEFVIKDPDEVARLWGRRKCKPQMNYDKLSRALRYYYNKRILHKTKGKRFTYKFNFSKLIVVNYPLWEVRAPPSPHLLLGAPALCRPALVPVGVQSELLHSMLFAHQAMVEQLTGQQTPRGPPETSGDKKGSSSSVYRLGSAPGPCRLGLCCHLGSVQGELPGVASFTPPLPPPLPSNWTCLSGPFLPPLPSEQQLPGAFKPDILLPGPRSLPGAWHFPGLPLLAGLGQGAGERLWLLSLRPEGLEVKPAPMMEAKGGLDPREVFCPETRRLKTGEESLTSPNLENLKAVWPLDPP
Outline: as §1

ETS2 = target: T8, ETS2 (Homo sapiens, UniProt P15036 1-469)
T8 sequence: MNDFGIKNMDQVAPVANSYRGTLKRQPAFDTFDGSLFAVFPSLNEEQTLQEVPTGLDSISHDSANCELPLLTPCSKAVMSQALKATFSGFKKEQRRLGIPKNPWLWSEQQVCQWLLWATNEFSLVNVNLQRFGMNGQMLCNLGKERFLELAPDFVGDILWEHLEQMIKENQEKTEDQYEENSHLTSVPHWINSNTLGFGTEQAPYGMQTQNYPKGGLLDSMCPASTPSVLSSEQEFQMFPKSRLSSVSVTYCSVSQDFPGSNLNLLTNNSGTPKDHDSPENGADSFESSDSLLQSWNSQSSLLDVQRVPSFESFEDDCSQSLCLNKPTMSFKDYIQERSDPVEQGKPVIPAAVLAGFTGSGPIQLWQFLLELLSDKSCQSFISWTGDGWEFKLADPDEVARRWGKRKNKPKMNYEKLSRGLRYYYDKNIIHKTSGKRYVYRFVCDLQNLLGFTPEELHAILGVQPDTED
Outline: as §1

SPDEF = target: T9, SPDEF (Homo sapiens, UniProt O95238 1-335)
T9 sequence: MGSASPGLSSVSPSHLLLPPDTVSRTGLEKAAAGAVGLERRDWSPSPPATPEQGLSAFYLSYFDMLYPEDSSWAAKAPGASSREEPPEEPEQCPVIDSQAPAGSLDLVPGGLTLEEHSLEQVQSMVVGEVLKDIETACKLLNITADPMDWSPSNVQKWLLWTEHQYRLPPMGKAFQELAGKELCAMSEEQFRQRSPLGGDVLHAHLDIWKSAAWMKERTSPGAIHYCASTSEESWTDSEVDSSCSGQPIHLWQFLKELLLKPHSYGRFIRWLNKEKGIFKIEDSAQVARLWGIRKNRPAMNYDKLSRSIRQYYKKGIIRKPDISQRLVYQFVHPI
Outline: as §1

ETV7 = target: T10, ETV7 (Homo sapiens, UniProt Q9Y603 1-341)
T10 sequence: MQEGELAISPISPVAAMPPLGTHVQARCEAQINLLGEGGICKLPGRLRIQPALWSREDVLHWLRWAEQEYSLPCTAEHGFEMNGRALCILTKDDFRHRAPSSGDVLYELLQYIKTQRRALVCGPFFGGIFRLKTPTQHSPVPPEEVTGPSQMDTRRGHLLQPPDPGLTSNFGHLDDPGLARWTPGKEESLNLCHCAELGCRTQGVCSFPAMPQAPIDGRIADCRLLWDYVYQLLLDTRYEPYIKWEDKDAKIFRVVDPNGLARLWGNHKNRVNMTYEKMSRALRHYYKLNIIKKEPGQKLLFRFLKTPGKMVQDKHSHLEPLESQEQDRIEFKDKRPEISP
Outline: as §1

ELF5 = target: T11, ELF5 (Homo sapiens, UniProt Q9UKW6-2 1-255)
T11 sequence: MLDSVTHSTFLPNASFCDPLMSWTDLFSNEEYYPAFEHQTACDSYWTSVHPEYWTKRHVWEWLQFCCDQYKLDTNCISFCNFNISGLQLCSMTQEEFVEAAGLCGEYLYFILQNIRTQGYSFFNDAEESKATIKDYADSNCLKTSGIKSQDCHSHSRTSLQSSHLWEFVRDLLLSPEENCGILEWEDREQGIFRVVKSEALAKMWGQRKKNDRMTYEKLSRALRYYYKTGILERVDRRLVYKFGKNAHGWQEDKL
Outline: as §1

ETV3 = target: T12, ETV3 (Homo sapiens, UniProt P41162-2 1-143)
T12 sequence: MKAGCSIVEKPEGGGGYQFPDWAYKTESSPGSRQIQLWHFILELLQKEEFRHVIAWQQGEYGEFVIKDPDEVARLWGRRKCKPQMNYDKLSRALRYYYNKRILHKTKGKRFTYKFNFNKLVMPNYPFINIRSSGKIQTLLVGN
Outline: as §1

ETV6 = ETV6 (Homo sapiens, UniProt P41212 1-452)
Sequence of ETV6 (P41212 whole entry): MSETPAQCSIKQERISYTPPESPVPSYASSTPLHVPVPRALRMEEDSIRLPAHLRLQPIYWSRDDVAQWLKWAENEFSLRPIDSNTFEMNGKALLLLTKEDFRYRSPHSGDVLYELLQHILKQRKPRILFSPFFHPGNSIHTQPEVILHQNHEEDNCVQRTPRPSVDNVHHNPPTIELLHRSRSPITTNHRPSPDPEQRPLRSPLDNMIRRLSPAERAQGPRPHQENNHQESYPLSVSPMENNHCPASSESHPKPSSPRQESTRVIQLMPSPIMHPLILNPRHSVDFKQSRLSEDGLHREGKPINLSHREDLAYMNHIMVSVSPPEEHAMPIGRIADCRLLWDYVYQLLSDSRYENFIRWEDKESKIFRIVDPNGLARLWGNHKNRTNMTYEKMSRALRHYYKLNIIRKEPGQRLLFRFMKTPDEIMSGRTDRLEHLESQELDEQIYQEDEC
Outline: as §1

Row | Sequence | binding signal (FEV) | binding signal (ETV5) | binding signal (SPIC) | binding signal (ELF4) | binding signal (ELK4) | binding signal (ETV2) | binding signal (ELF3) | binding signal (ETV1) | binding signal (ERF) | binding signal (ETV3L) | binding signal (ETS2) | binding signal (SPDEF) | binding signal (ETV7) | binding signal (ELF5) | binding signal (ETV3) | binding signal (ETV6)
1 | CCGGTA | 1.81 fold enrichment (6-mer frequency, TF over GST control) | 1.59 fold enrichment (6-mer frequency, TF over GST control) | 1.69 fold enrichment (6-mer frequency, TF over GST control) | 1.45 fold enrichment (6-mer frequency, TF over GST control) | 1.41 fold enrichment (6-mer frequency, TF over GST control) | 1.52 fold enrichment (6-mer frequency, TF over GST control) | 1.6 fold enrichment (6-mer frequency, TF over GST control) | 1.59 fold enrichment (6-mer frequency, TF over GST control) | 1.4 fold enrichment (6-mer frequency, TF over GST control) | 1.46 fold enrichment (6-mer frequency, TF over GST control) | 1.54 fold enrichment (6-mer frequency, TF over GST control) | 1.96 fold enrichment (6-mer frequency, TF over GST control) | 1.35 fold enrichment (6-mer frequency, TF over GST control) | 1.83 fold enrichment (6-mer frequency, TF over GST control) | 1.68 fold enrichment (6-mer frequency, TF over GST control) | 1.65 fold enrichment (6-mer frequency, TF over GST control)
2 | CGTTAC | 1.13 fold enrichment (6-mer frequency, TF over GST control) | 1.08 fold enrichment (6-mer frequency, TF over GST control) | 1.05 fold enrichment (6-mer frequency, TF over GST control) | 1.07 fold enrichment (6-mer frequency, TF over GST control) | 1.02 fold enrichment (6-mer frequency, TF over GST control) | 1.02 fold enrichment (6-mer frequency, TF over GST control) | 1.04 fold enrichment (6-mer frequency, TF over GST control) | 1.17 fold enrichment (6-mer frequency, TF over GST control) | 1.16 fold enrichment (6-mer frequency, TF over GST control) | 1.18 fold enrichment (6-mer frequency, TF over GST control) | 1.23 fold enrichment (6-mer frequency, TF over GST control) | 1.1 fold enrichment (6-mer frequency, TF over GST control) | 1.11 fold enrichment (6-mer frequency, TF over GST control) | 1.15 fold enrichment (6-mer frequency, TF over GST control) | 1.14 fold enrichment (6-mer frequency, TF over GST control) | 1.12 fold enrichment (6-mer frequency, TF over GST control)
